Data: PubChem BioAssay AID1159580 (chemical genetic matrix, 2015)
Several values for one entry are separate records, joined by “and”; a condition that tells them apart may be missing. Equal entries are not always repeated. Out of some 5,500 compounds screened, about 2,000 (36%) were called active. Another 18% or so got no clear call; they are omitted. No stated cut-off is given here; in the data, active means normalized growth mostly below about 0.91 (no sharp cut-off); inconclusive means no clear call, values can overlap the other calls; inactive means mostly above about 0.92. The list shows a part of the results.

Assay: chemical genetic growth profiling, strain panel (AID 1159580);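 further: tested at 20 µM; growth read once vehicle control cultures reached saturation at 30 °C; 1 = growth at the plate median or of vehicle wells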
Conditions: S. cerevisiae deletion strains, growth OD

Measured: normalized growth

Cc1ccc(O)cc1
inactive: locus YAL013W, strain DEP1, stronger effect = lower value 1.02 | locus YAL021C, strain ccr4, stronger effect = lower value 1.04 | locus YAL026C, strain drs2, stronger effect = lower value 1.03 | locus YAL030W, strain snc1, stronger effect = lower value 1.02 | locus YBL061C, strain skt5, stronger effect = lower value 1.02 | locus YBR009C, strain hhf1, stronger effect = lower value 1.03 | locus YBR021W, strain FUR4, stronger effect = lower value 1.07 | locus YBR023C, strain chs3, stronger effect = lower value 1.02 | locus YBR171W, strain sec66, stronger effect = lower value 1.02 | locus YBR229C, strain ROT2, stronger effect = lower value 1.02 | locus YBR231C, strain swc5, stronger effect = lower value 0.992 | locus YBR279W, strain paf1, stronger effect = lower value 1.02 | locus YCL011C, strain gbp2, stronger effect = lower value 1.02 | locus YCL016C, strain dcc1, stronger effect = lower value 1.01 | locus YCL029C, strain bik1, stronger effect = lower value 0.985 | locus YCL061C, strain MRC1, stronger effect = lower value 1.02 | locus YCL069W, strain vba3, stronger effect = lower value 1.02 | locus YCR088W, strain abp1, stronger effect = lower value 1.01 | locus YDL005C, strain med2, stronger effect = lower value 1.03 | locus YDL035C, strain GPR1, stronger effect = lower value 1.01 | locus YDL040C, strain nat1, stronger effect = lower value 1.01 | locus YDL074C, strain BRE1, stronger effect = lower value 1.03 | locus YDL101C, strain DUN1, stronger effect = lower value 1.03 | locus YDL134C, strain PPH21, stronger effect = lower value 1.05 | locus YDL185W, strain tfp1, stronger effect = lower value 0.99 | locus YDL192W, strain arf1, stronger effect = lower value 1.04 | locus YDR001C, strain nth1, stronger effect = lower value 1.02 | locus YDR069C, strain doa4, stronger effect = lower value 1.04 | locus YDR101C, strain arx1, stronger effect = lower value 0.98 | locus YDR137W, strain rgp1, stronger effect = lower value 1.04 | locus YDR159W, strain sac3, stronger effect = lower value 1 | locus YDR162C, strain NBP2, stronger effect = lower value 1.03 | locus YDR195W, strain ref2 1.01 | locus YDR297W, strain sur2, stronger effect = lower value 1.03 | locus YDR318W, strain mcm21, stronger effect = lower value 1.01 | locus YDR334W, strain swr1, stronger effect = lower value 1.02 | locus YDR335W, strain msn5, stronger effect = lower value 1.02 | locus YDR388W, stronger effect = lower value 1.02 | locus YDR392W, strain spt3, stronger effect = lower value 0.916 | locus YDR502C, strain sam2, stronger effect = lower value 0.979 | locus YEL003W, strain gim4, stronger effect = lower value 1.01 | locus YEL037C, strain rad23, stronger effect = lower value 1.01 | locus YEL061C, strain CIN8 (second series), stronger effect = lower value 1.01 | locus YEL061C, strain CIN8, stronger effect = lower value 1.02 | locus YER015W, strain faa2, stronger effect = lower value 1.01 | locus YER016W, strain bim1, stronger effect = lower value 1.01 | locus YER110C, stronger effect = lower value 0.991 | locus YER111C, strain swi4, stronger effect = lower value 1.01 | locus YER155C, strain BEM2 (second series), stronger effect = lower value 1.03 | locus YER155C, strain BEM2, stronger effect = lower value 1.02 | locus YER167W, strain BCK2, stronger effect = lower value 1.03 | locus YFR010W, strain ubp6, stronger effect = lower value 1.02 | locus YGL078C, strain dbp3, stronger effect = lower value 0.989 | locus YGL086W, strain mad1, stronger effect = lower value 1.01 | locus YGL167C, strain pmr1, stronger effect = lower value 1.01 | locus YGL173C, strain kem1, stronger effect = lower value 1.04 | locus YGL227W, strain vid30, stronger effect = lower value 1.02 | locus YGL240W, strain doc1, stronger effect = lower value 1.02 | locus YGL248W, strain PDE1, stronger effect = lower value 1.07 | locus YGL253W, strain hxk2, stronger effect = lower value 1.03 | locus YGR135W, strain pre9, stronger effect = lower value 1.01 | locus YGR229C, strain SMI1, stronger effect = lower value 1.04 | locus YGR252W, strain gcn5, stronger effect = lower value 0.966 | locus YHR013C, strain ard1, stronger effect = lower value 1.02 | locus YHR027C, strain rpn1, stronger effect = lower value 1.02 | locus YHR030C, strain SLT2, stronger effect = lower value 1.03 and 1 | locus YHR079C, strain IRE1 (second series), stronger effect = lower value 1.01 | locus YHR079C, strain IRE1, stronger effect = lower value 1 | locus YHR094C, strain hxt1, stronger effect = lower value 0.99 | locus YHR129C, strain ARP1, stronger effect = lower value 1.03 | locus YHR142W, strain chs7, stronger effect = lower value 1.03 | locus YHR200W, strain rpn10, stronger effect = lower value 1.01 | locus YIL066C, strain RNR3, stronger effect = lower value 1.06 | locus YIL073C, strain SPO22, stronger effect = lower value 1.03 | locus YIL125W, strain kgd1, stronger effect = lower value 0.994 | locus YIR030C, strain dcg1, stronger effect = lower value 1.01 | locus YJL092W, strain hpr5, stronger effect = lower value 1.02 | locus YJL095W, strain BCK1 (second series), stronger effect = lower value 1.01 | locus YJL095W, strain BCK1, stronger effect = lower value 1.07 and 1.02 | locus YJL115W, strain asf1, stronger effect = lower value 1.01 | locus YJL129C, strain trk1, stronger effect = lower value 1.01 | locus YJL134W, strain LCB3, stronger effect = lower value 1.02 | locus YJL154C, strain vps35, stronger effect = lower value 1.03 | locus YJL164C, strain tpk1, stronger effect = lower value 1.02 | locus YJL166W, strain qcr8, stronger effect = lower value 1.02 | locus YJL168C, strain set2, stronger effect = lower value 0.994 | locus YJL187C, strain SWE1 (second series), stronger effect = lower value 1.04 | locus YJR043C, strain POL32, stronger effect = lower value 1.01 | locus YJR066W, strain TOR1, stronger effect = lower value 0.987 | locus YKL009W, strain mrt4, stronger effect = lower value 1.01 | locus YKL068W, stronger effect = lower value 1 | locus YKL085W, strain MDH1 (second series), stronger effect = lower value 1 | locus YKL085W, strain MDH1, stronger effect = lower value 1 | locus YKL160W, strain elf1, stronger effect = lower value 1.01 | locus YKR001C, strain vps1, stronger effect = lower value 0.998 | locus YKR026C, strain gcn3, stronger effect = lower value 1.02 | locus YKR091W, strain srl3, stronger effect = lower value 1.02 | locus YLL001W, strain dnm1, stronger effect = lower value 0.984 | locus YLL026W, stronger effect = lower value 1.01 | locus YLL041C, strain sdh2, stronger effect = lower value 1.02 | locus YLR027C, strain aat2, stronger effect = lower value 1.03 | locus YLR039C, strain RIC1, stronger effect = lower value 1.05 | locus YLR058C, strain SHM2, stronger effect = lower value 1.04 | locus YLR102C, strain apc9, stronger effect = lower value 0.993 | locus YLR113W, strain HOG1, stronger effect = lower value 1.01 | locus YLR221C, strain rsa3, stronger effect = lower value 1.03 | locus YLR258W, strain gsy2, stronger effect = lower value 1.01 | locus YLR262C, strain YPT6 (second series), stronger effect = lower value 1.04 | locus YLR262C, strain YPT6, stronger effect = lower value 1.07 | locus YLR268W, strain sec22, stronger effect = lower value 0.998 | locus YLR320W, strain mms22, stronger effect = lower value 1.02 | locus YLR330W, strain CHS5, stronger effect = lower value 1.03 | locus YLR342W, strain FKS1 (second series), stronger effect = lower value 1.08 | locus YLR342W, strain FKS1, stronger effect = lower value 1.02 | locus YLR357W, strain rsc2, stronger effect = lower value 1.01 | locus YLR370C, strain arc18, stronger effect = lower value 1.01 | locus YLR371W, strain rom2, stronger effect = lower value 1.02 | locus YLR384C, strain iki3, stronger effect = lower value 1.02 | locus YLR418C, strain cdc73, stronger effect = lower value 1.04 | locus YML016C, strain PPZ1, stronger effect = lower value 1.04 | locus YML032C, strain rad52, stronger effect = lower value 1 | locus YML120C, strain ndi1, stronger effect = lower value 1.01 | locus YML124C, strain tub3, stronger effect = lower value 0.999 | locus YMR058W, strain fet3, stronger effect = lower value 1.03 | locus YMR078C, strain ctf18, stronger effect = lower value 1 | locus YMR125W, strain sto1, stronger effect = lower value 1.03 | locus YMR129W, stronger effect = lower value 1.01 | locus YMR205C, strain PFK2, stronger effect = lower value 1.03 | locus YMR223W, strain ubp8, stronger effect = lower value 1.02 | locus YMR231W, strain pep5, stronger effect = lower value 1.02 | locus YMR263W, strain SAP30, stronger effect = lower value 1.02 | locus YMR307W, strain GAS1, stronger effect = lower value 1.13 | locus YNL067W, strain RPL9B, stronger effect = lower value 1.02 | locus YNL071W, strain lat1, stronger effect = lower value 1.02 | locus YNL128W, strain TEP1, stronger effect = lower value 1.02 | locus YNL183C, strain NPR1, stronger effect = lower value 0.951 | locus YNL209W, strain ssb2, stronger effect = lower value 1.01 | locus YNL233W, strain BNI4, stronger effect = lower value 1.05 | locus YNL248C, strain rpa49, stronger effect = lower value 1.03 | locus YNL250W, strain rad50, stronger effect = lower value 0.996 | locus YNL271C, strain bni1, stronger effect = lower value 0.994 | locus YNL298W, strain CLA4, stronger effect = lower value 1 | locus YNL307C, strain MCK1, stronger effect = lower value 1.01 | locus YNL322C, strain KRE1 (second series), stronger effect = lower value 1.02 | locus YNR049C, strain mso1, stronger effect = lower value 1.02 | locus YNR052C, strain pop2, stronger effect = lower value 0.997 | locus YOL006C, strain TOP1, stronger effect = lower value 1.01 | locus YOL012C, strain htz1 1.54 | locus YOL147C, strain pex11, stronger effect = lower value 1.01 | locus YOR001W, strain rrp6, stronger effect = lower value 0.984 | locus YOR061W, strain CKA2, stronger effect = lower value 1.02 | locus YOR069W, strain VPS5, stronger effect = lower value 1.02 | locus YOR070C, strain gyp1, stronger effect = lower value 1.01 | locus YOR080W, strain dia2, stronger effect = lower value 1.01 | locus YOR083W, strain WHI5, stronger effect = lower value 1.01 | locus YOR106W, strain vam3, stronger effect = lower value 1.01 | locus YOR136W, strain idh2, stronger effect = lower value 0.99 | locus YOR144C, strain elg1, stronger effect = lower value 0.999 | locus YOR184W, strain ser1, stronger effect = lower value 1.02 | locus YOR231W, strain MKK1, stronger effect = lower value 0.993 | locus YOR265W, strain rbl2, stronger effect = lower value 1.03 | locus YOR270C, strain vph1, stronger effect = lower value 1.08 | locus YOR290C, strain snf2, stronger effect = lower value 1.02 | locus YOR316C, strain cot1, stronger effect = lower value 0.999 | locus YPL051W, strain arl3, stronger effect = lower value 1.01 | locus YPL055C, strain LGE1, stronger effect = lower value 1.05 | locus YPL078C, strain atp4, stronger effect = lower value 1.02 | locus YPL106C, strain sse1, stronger effect = lower value 1.01 | locus YPL240C, strain hsp82, stronger effect = lower value 1.01 | locus YPL241C, strain CIN2, stronger effect = lower value 1.01 | locus YPL256C, strain CLN2, stronger effect = lower value 1.03 | locus YPR119W, strain clb2, stronger effect = lower value 0.995 | locus YPR141C, strain kar3, stronger effect = lower value 1 | locus YPR163C, strain tif3, stronger effect = lower value 1 | locus YPR167C, strain met16, stronger effect = lower value 1.02 | strain wtn01, stronger effect = lower value 1.03
